We go through four targets from the supplement of paper PMC10849652.

Common to all, as to assay: log2 fold change, soluble protein after heating vs DMSO (PISA); higher = thermal stabilisation; K562 lysate, 10 uM; active = over 0.2 and 3.5 SD of the protein, either way, in both replicates (recomputed)
Compound in one test: Cc1cn(-c2cc(NC(=O)c3ccc(C)c(Nc4nccc(-c5cccnc5)n4)c3)cc(C(F)(F)F)c2)cn1 [nilotinib]
A digest of the protocol: (§1)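 K562 pellets were dounce-homogenised in PBS pH 7.4 containing 1 mM MgCl2, and the crude extract, at 1 mg/mL protein, was exposed to 10 μM compound for 30 min. Aliquots were heated for 3 min across 48°C-58°C, pooled, brought to 0.5% NP-40 at 4°C and spun at 21,000xg for 90 min, with the supernatant taken as soluble protein. TMTpro 16plex LC-MS/MS with equalised channel sums quantified that protein. Values are log-two fold changes in thermal stability relative to solvent controls, taken from duplicates.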

Compound in test [1]: Cc1nc(Nc2n[nH]c3c2CN(C(=O)N[C@H](CN(C)C)c2ccccc2)C3(C)C)c2sccc2n1
A digest of the protocol:
as §1

Compound in the next test: Cc1nc(Nc2ncc(C(=O)Nc3c(C)cccc3Cl)s2)cc(N2CCN(CCO)CC2)n1 [dasatinib]
The essentials:
as §1

Compound in test [2]: Cc1ncc(-c2ccnc(Nc3ccc(S(C)(=O)=O)cc3)n2)n1C(C)C
The essentials:
as §1

Compound in test [3]: Cn1cc(-c2ccc3c(c2)CCN3C(=O)Cc2cccc(C(F)(F)F)c2)c2c(N)ncnc21
A digest of the protocol: as §1

Compound in a further test: Cn1cc(CNCC2CCN(c3ncc(C(=O)NO)cn3)CC2)c2ccccc21 [quisinostat]
A digest of the protocol:
as §1

Compound in a further test: Cn1cncc1[C@@](N)(c1ccc(Cl)cc1)c1ccc2c(c1)c(-c1cccc(Cl)c1)cc(=O)n2C [tipifarnib]
The essentials:
as §1

Compound in test [4]: NC(=O)Nc1cc(-c2cccc(F)c2)sc1C(=O)N[C@H]1CCCNC1
The essentials: as §1

Compound in test [5]: NC1(c2ccc(-c3nc4ccn5c(=O)[nH]nc5c4cc3-c3ccccc3)cc2)CCC1
The essentials: as §1

Compound in test [6]: NCC(=O)Nc1ccc(-n2nc(C(F)(F)F)cc2-c2ccc3c(ccc4ccccc43)c2)cc1
A digest of the protocol:
as §1

Compound in the next test: O=C(CCCCCCC(=O)Nc1ccccc1)NO [vorinostat]
The essentials:
as §1

Compound in another test: O=C(O)c1ccc2c(c1)nc(Nc1cccc(Cl)c1)c1ccncc12 [silmitasertib]
A digest of the protocol:
as §1

Compound in test [7]: O=C1NC(=O)C(c2cnc3ccccn23)=C1c1cn2c3c(cc(F)cc13)CN(C(=O)N1CCCCC1)CC2
The essentials:
as §1

Compound in the next test: c1cn2cc(-c3ccc4cn[nH]c4c3)nc(Nc3ccc(N4CCOCC4)cc3)c2n1 [entospletinib]
A digest of the protocol: as §1

Compound in test [8]: NC(=O)c1cnc(N[C@@H]2CCCC[C@@H]2N)nc1Nc1cccc(-n2nccn2)c1
A digest of the protocol: as §1

About 8,800 targets were measured; listed, in parts, are those with a hit and a random draw of the rest. About 0.5% of all pairs of compound and target were hits. Unmarked numbers belong to inactive results.

Chain of UniProt Q9BWT3 (Q9BWT3 whole entry, looked up): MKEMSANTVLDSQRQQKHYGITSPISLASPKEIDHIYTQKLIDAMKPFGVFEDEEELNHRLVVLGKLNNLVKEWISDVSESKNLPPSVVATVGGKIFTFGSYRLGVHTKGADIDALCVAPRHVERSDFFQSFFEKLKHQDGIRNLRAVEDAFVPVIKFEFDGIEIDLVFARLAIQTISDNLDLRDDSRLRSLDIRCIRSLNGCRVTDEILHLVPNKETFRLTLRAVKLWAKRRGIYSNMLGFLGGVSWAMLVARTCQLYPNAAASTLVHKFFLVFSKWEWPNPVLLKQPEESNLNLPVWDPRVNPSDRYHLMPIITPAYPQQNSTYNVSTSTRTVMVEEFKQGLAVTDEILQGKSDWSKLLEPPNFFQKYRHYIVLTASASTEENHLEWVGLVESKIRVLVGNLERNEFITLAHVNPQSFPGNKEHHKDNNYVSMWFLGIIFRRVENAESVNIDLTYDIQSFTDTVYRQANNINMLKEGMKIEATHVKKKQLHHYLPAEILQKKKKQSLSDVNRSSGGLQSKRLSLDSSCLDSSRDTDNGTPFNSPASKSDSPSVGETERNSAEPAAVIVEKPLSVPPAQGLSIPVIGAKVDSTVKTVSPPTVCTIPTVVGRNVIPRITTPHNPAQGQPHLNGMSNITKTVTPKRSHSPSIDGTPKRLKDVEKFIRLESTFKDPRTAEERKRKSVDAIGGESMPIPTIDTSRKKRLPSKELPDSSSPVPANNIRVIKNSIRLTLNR
Chain of UniProt P24468 (P24468 whole entry, looked up): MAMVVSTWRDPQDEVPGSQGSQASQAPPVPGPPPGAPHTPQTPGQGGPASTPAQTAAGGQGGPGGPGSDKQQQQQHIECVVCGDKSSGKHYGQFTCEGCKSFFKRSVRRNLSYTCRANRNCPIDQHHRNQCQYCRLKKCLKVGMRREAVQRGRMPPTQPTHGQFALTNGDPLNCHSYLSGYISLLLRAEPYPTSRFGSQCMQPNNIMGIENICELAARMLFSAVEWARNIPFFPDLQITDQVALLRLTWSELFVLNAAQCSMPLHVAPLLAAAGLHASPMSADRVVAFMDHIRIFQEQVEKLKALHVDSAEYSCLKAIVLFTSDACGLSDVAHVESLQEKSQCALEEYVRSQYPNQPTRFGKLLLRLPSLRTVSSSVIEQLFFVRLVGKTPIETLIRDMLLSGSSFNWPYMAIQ
Chain of UniProt Q9Y5A7 (Q9Y5A7 whole entry, looked up): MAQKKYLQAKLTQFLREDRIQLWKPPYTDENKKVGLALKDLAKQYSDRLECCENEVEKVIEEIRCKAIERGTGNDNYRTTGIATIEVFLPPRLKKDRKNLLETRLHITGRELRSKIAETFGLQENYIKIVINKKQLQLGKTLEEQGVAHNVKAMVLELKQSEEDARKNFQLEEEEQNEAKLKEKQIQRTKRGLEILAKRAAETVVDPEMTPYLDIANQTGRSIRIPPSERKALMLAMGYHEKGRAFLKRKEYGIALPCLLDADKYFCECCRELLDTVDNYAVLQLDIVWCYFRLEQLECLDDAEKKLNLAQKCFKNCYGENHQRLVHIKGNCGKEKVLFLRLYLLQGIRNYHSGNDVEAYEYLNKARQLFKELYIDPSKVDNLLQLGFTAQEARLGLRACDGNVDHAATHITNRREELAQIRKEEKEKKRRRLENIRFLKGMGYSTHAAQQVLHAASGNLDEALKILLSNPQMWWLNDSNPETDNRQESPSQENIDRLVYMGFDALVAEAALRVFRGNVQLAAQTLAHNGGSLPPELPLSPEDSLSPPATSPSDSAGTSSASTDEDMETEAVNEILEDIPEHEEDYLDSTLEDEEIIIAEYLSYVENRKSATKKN
Chain of UniProt Q14934 (Q14934 whole entry, looked up): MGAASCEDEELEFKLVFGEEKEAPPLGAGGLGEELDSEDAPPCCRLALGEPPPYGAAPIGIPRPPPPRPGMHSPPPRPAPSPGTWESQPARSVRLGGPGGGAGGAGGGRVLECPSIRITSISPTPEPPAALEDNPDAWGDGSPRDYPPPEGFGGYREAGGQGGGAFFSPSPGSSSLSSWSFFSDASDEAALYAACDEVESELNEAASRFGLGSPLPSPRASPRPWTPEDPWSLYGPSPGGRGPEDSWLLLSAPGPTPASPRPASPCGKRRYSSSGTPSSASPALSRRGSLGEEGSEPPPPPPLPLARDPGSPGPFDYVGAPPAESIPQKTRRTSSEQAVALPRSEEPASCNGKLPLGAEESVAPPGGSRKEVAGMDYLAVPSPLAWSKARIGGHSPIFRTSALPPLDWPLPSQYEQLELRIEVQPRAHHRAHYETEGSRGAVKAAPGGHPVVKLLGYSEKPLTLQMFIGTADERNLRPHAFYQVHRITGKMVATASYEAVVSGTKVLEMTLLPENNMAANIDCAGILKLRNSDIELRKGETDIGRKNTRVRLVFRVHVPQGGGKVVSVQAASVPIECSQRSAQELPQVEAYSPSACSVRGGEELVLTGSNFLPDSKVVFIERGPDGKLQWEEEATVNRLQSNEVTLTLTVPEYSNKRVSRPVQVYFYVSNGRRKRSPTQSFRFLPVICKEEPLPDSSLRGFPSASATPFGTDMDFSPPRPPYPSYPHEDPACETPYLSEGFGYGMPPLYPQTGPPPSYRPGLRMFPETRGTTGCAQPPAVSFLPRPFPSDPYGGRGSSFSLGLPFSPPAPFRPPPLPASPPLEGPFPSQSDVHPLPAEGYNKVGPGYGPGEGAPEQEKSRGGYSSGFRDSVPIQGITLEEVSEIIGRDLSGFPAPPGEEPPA

For PAPOLG (UniProt Q9BWT3), the log2 fold change with nilotinib is 0.025; in test [1] it was -0.025; in the test with dasatinib it was -0.023; in [2], 0.031; in test [3] it was 0.079; with quisinostat, -0.056. In addition, the log2 fold change in the test with tipifarnib is 0.079; in test [4], -0.054; in [5] it was 0.445; in [6] it was -0.037; with vorinostat it was -0.369 (active); in the test with silmitasertib, 0.209. The log2 fold change in test [7] is 0.066; in the test with entospletinib, -0.013.
On to NUB1 isoform 2 (UniProt Q9Y5A7), for which the log2 fold change is 0.205 with quisinostat, -0.019 in [4] and -0.068 in test [7].
Turning to NFATC4 isoform 2 (UniProt Q14934), the log2 fold change in the test with nilotinib is -0.046; in test [1], -0.018; with dasatinib it was 0.055; in [2], 0.04; in test [3], -0.041; with quisinostat, -0.07. Besides, the log2 fold change in the test with tipifarnib was -0.066; in [4], 0.01; in test [8] it was -0.017; in test [6] it was 0.207; in test [7], 0.076; with entospletinib, 0.019.
With NR2F2 (UniProt P24468), the log2 fold change in the test with nilotinib was -0.063; in [1] it was 0.107; in the test with dasatinib it was -0.027; in test [2] it was -0.125; in [3] it was -0.006; with quisinostat it was -0.024. In addition, the log2 fold change is 0.034 with tipifarnib; 0.125 in [4]; 0.024 in test [8]; 0.029 in test [5]; -0.389 (active) with vorinostat; 0.176 with silmitasertib. In test [7], the log2 fold change is 0.017.
